# Experimental data: PubChem BioAssay (EPA / NIEHS)
# Where “and” joins values, the source holds several entries; their conditions need not be identical. Equal entries are not always repeated. The source holds several records for some structures; these can differ, active in one and inactive in another. Calls of active or inactive are those of the source. How the source made its calls: active means hit-call score of the fitted dose curve at least 0.9, where 1 is the maximum; inactive means score below 0.9.
# Legend:
# [1] = APR_HepG2_NuclearSize_72hr: Apredica 72-hour HepG2 Assay for Nuclear Size (AID 2282925); conditions: high-content imaging, actives raise or lower the signal
# In short: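 Compounds (0.39–200 uM, final DMSO 0.5%) were applied to HepG2 for 72 hr. Cells were then formaldehyde-fixed, permeabilized and labelled with Hoechst 33342. Nuclear diameter was quantified from six images per well.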
# [2] = ATG_CRE_CIS: Attagene CIS-FACTORIAL HepG2 Assay for human cAMP Responsive Element (CRE) binding protein 3 (AID 2282926); conditions: HepG2 CRE cis-reporter, Attagene multiplexed mRNA; actives raise or lower the signal
# In short: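 Induced reporter mRNA from a CRE cis element, measured in HepG2 among many multiplexed units at 24 h. Detection used RT-PCR plus capillary electrophoresis of fluorescent fragments; DMSO served as negative control.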
# [3] = ATG_CMV_CIS: Attagene CIS-FACTORIAL HepG2 Assay for human CMV (Internal Marker) (AID 2282928); conditions: HepG2 CMV promoter reporter, transcription factor profiling; actives raise or lower the signal;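 further: endpoint acts as a background internal control marker rather than a target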
# In short: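 24 h chemical treatment, HepG2 with transient multi-reporter transfection; RNA → oligo(dT) RT → PCR → 6-FAM extension → HpaI digest → CE fluorescence. Bidirectional fit, DMSO negative control.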
# [4] = ATG_DR4_LXR_CIS: Attagene CIS-FACTORIAL HepG2 Assay for human Liver X Receptor (LXR), DR4 submotif (AID 2282929); conditions: HepG2 Attagene DR4 cis-reporter, mRNA transcription; actives raise or lower the signal
# In short: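 HepG2, transient MRTU transfection, cis-element (DR4) promoter; 24 h compound exposure; total RNA → oligo(dT) RT → PCR → 6-FAM primer extension → HpaI cut → CE. Gain/loss vs DMSO, bidirectional fit.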
# [5] = target: Aryl hydrocarbon receptor (Homo sapiens) (UniProt P35869); assay: ATG_Ahr_CIS: Attagene CIS-FACTORIAL HepG2 Assay for human Aryl Hydrocarbon Receptor (Ahr) (AID 2282930); conditions: HepG2 AhR cis-factorial reporter transcription; actives raise or lower the signal
# In short: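 Values derive from bidirectional fitting against DMSO negative control. Underlying signal: cis-element reporter mRNA in transiently transfected HepG2, harvested 24 h post-dose and measured by RT-PCR plus capillary electrophoresis.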
# [6] = ATG_AP_1_CIS: Attagene CIS-FACTORIAL HepG2 Assay for human Activator Protein 1 (AP-1) (AID 2282931); conditions: HepG2 Attagene cis-factorial AP-1 reporter mRNA; actives raise or lower the signal
# In short: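 Transient MRTU transfection of HepG2 → 24 h chemical treatment → RNA isolation, RT-PCR, 6-FAM labelling, HpaI digest → capillary electrophoresis. Fit: bidirectional, DMSO negative control.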
# [7] = ATG_AP_2_CIS: Attagene CIS-FACTORIAL HepG2 Assay for human Activator Protein 2 (AP-2) (AID 2282932); conditions: HepG2 AP-2 cis-reporter, Attagene transcription factor profiling; actives raise or lower the signal
# In short: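 Assay in transfected HepG2 with promoter-regulated reporters, 24 h incubation after dosing. Signal is reporter mRNA fluorescence (RT-PCR, capillary electrophoresis), analysed for both increases and decreases relative to DMSO controls.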
# [8] = ATG_BRE_CIS: Attagene CIS-FACTORIAL HepG2 Assay for human Bone Morphogenetic Protein (BMP) Response Element (BRE) (AID 2282933); conditions: HepG2 BMP response element reporter, Attagene transcription factor profiling; actives raise or lower the signal
# In short: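 Endogenous transcription factor activity read in transiently transfected HepG2 cells after 24 h chemical exposure. Bidirectional curve fitting against DMSO; readout is reporter transcript level by RT-PCR with capillary electrophoresis of labelled products.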
# [9] = target: Retinoic acid receptor alpha (Homo sapiens) (UniProt P10276); assay: ATG_DR5_RAR_CIS: Attagene CIS-FACTORIAL HepG2 Assay for human Retinoic Acid Receptor Alpha (RARE), DR5 submotif (AID 2282934); conditions: HepG2 Attagene cis-factorial RARE DR5 reporter, mRNA; actives raise or lower the signal;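 on AC50: reporter responds to endogenous RAR alpha beta and gamma in HepG2 not RARA alone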
# In short: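 Endpoint fitted in both directions relative to DMSO as negative control. It reflects DR5 cis-element reporter mRNA induction in transiently transfected HepG2 cells, measured 24 h after dosing through RT-PCR and fluorescent capillary electrophoresis.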
# [10] = target: CCAAT/enhancer-binding protein beta (Homo sapiens) (UniProt P17676); assay: ATG_C_EBP_CIS: Attagene CIS-FACTORIAL HepG2 Assay for human CCAAT/Enhancer Binding Protein (C/EBP) beta (AID 2282927); conditions: HepG2 Attagene cis-factorial transcription factor reporter; actives raise or lower the signal
# In short: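 Following a 24 h incubation with test chemical, transfected HepG2 cells yielded RNA whose reporter transcripts were quantified by RT-PCR and fluorescent capillary electrophoresis, with DMSO serving as baseline for bidirectional fitting.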
# Chain of CCAAT/enhancer-binding protein beta (Homo sapiens) (P17676 whole entry, looked up): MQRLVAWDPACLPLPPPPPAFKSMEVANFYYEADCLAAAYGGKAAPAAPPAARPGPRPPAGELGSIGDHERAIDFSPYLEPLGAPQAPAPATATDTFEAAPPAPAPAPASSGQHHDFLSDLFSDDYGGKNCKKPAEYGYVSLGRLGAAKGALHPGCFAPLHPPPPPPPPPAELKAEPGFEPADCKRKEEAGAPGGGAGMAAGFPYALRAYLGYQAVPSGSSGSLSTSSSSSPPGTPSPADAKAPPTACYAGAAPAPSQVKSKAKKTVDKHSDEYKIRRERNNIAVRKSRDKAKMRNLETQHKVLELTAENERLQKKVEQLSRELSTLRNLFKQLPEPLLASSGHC
# Chain of Aryl hydrocarbon receptor (Homo sapiens) (P35869 whole entry, looked up): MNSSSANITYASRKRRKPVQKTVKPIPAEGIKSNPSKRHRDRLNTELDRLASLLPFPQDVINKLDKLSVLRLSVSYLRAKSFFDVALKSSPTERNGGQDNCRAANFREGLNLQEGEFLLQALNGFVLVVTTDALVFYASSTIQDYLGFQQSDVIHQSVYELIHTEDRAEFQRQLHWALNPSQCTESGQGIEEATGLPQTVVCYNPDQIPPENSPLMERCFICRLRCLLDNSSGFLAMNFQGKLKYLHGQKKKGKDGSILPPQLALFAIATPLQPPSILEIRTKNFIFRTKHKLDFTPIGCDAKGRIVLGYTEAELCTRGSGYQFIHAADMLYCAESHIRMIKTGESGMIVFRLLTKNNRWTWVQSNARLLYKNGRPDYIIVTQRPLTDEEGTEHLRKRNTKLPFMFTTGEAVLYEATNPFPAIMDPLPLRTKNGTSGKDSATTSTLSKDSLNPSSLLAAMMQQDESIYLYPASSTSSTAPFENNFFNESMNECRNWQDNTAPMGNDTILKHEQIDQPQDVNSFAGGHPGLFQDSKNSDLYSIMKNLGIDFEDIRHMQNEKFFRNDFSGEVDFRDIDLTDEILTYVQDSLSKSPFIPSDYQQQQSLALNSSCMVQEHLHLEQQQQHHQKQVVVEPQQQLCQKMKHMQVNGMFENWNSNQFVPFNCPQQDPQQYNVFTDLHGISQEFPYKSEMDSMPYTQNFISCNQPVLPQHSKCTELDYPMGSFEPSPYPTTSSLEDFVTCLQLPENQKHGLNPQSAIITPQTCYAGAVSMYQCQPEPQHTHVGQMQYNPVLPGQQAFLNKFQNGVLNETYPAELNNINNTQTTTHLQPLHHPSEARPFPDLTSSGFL
# Chain of Retinoic acid receptor alpha (Homo sapiens) (P10276 whole entry, looked up): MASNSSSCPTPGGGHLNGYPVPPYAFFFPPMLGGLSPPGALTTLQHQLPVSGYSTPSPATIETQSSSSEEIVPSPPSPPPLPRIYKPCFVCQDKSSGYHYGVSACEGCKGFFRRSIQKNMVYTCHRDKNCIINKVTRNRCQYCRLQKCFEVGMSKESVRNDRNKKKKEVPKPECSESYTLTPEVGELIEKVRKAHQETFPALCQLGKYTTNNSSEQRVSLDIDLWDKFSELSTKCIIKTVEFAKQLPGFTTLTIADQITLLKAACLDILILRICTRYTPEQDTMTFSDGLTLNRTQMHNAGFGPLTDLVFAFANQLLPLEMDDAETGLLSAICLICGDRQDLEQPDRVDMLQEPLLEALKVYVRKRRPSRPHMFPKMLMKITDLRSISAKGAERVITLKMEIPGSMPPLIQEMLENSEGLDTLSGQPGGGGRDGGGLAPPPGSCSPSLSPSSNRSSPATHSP
Structure (SMILES),outcome [1],outcome [2],AC50 [3],AC50 [4],outcome [5],outcome [6],outcome [7],outcome [8],AC50 [2],outcome [3],outcome [4],AC50 [6],AC50 [8],AC50 [9],outcome [9],AC50 [1],AC50 [7],outcome [10],AC50 [5],AC50 [10]
CCCN(CCC)c1c([N+](=O)[O-])cc(C(F)(F)F)cc1[N+](=O)[O-],inactive,inactive,82.3 µM (active),24.1 µM (active),inactive,inactive,inactive,inactive,,,,,,,,,,,,
ClC1C(Cl)C(Cl)C(Cl)C(Cl)C1Cl (stereo unspecified),inactive,inactive,65.5 µM (active),116 µM (active) and 21.7 µM (active),inactive,inactive,inactive,inactive,16 µM (active),inactive,inactive,47.9 µM (active),10.5 µM (active),11 µM (active) and 5.74 µM (active),inactive,,,,,
Oc1ccc(Cl)cc1Cc1ccccc1,inactive,inactive,15.2 µM (active),11.2 µM (active) and 14.2 µM (active) and 13.4 µM (active),inactive,inactive,inactive,inactive,13.4 µM (active),inactive,inactive,12.7 µM (active),9.67 µM (active),,inactive,110 µM (active),17.6 µM (active),,,
COC(=O)c1ccccc1S(=O)(=O)NC(=O)Nc1nc(C)nc(OC)n1,inactive,inactive,,,inactive,inactive,inactive,inactive,,inactive,inactive,63.1 µM (active),27.1 µM (active),,inactive,,,,,
CC1(c2ccc(Oc3ccccc3)cc2)OC(=O)N(Nc2ccccc2)C1=O (stereo unspecified),inactive,,,,inactive,inactive,inactive,,1.3 µM (active),inactive,inactive,,1.14 µM (active),,inactive,,,inactive,,
O=S(=O)(O)C(F)(F)C(F)(F)C(F)(F)C(F)(F)C(F)(F)C(F)(F)C(F)(F)C(F)(F)F,inactive,inactive,61.4 µM (active) and 191 µM (active) and 89.9 µM (active),,inactive,inactive,inactive,inactive,142 µM (active) and 53.4 µM (active),inactive,inactive,26.9 µM (active) [middle of 8 runs],,,,110 µM (active) and 9.67 µM (active),140 µM (active) and 26.8 µM (active),,180 µM (active) and 40.3 µM (active),
O=C1c2ccccc2C(=O)N1SC(Cl)(Cl)Cl,inactive,inactive,,,inactive,inactive,inactive,inactive,,inactive,inactive,,,,inactive,,,inactive,,
CC(C)(C)C(O)C(Oc1ccc(Cl)cc1)n1cncn1 (stereo unspecified),inactive,inactive,,,inactive,inactive,inactive,inactive,5.81 µM (active),inactive,inactive,10.4 µM (active),7.92 µM (active),4.35 µM (active) and 4.55 µM (active) and 7.16 µM (active),inactive,,,,,
COP(=O)(OC)OC=C(Cl)Cl,inactive,inactive,18.4 µM (active),,inactive,,,inactive,,,inactive,67.3 µM (active),,,,,50 µM (active),,,
COP(=S)(OC)Oc1ccc(SC)c(C)c1,inactive,inactive,,29.2 µM (active),,inactive,inactive,inactive,,inactive,,,,,inactive,,,inactive,10.6 µM (active),
CNC(=O)Oc1cccc(N=CN(C)C)c1,inactive,,50 µM (active),,,,inactive,,50 µM (active),,inactive,77.5 µM (active),58.3 µM (active),,inactive,,,,93.9 µM (active),50 µM (active)
CN1CSC(=S)N(C)C1,inactive,,,,inactive,inactive,inactive,,50 µM (active),inactive,inactive,,15.4 µM (active),,inactive,,,inactive,,
CCN(CC)C(=O)SCc1ccc(Cl)cc1,inactive,inactive,,,inactive,inactive,inactive,,,inactive,inactive,,50 µM (active),,inactive,,,,,8.69 µM (active)
CNC(=O)/C=C(\C)OP(=O)(OC)OC,inactive,inactive,,,inactive,inactive,inactive,inactive,,inactive,inactive,,,,,,,inactive,,
O=S1OCC2C(CO1)C1(Cl)C(Cl)=C(Cl)C2(Cl)C1(Cl)Cl (stereo unspecified),inactive,inactive,,,inactive,inactive,inactive,inactive,,inactive,inactive,,,,inactive,,,inactive,,
CCCN(CCOc1c(Cl)cc(Cl)cc1Cl)C(=O)n1ccnc1,inactive,inactive,11.1 µM (active),,,inactive,inactive,inactive,,inactive,inactive,14 µM (active),15.1 µM (active),3.01 µM (active),inactive,,,,,
O=C(Nc1ccccc1)Nc1cnns1,inactive,inactive,50 µM (active),82.7 µM (active),inactive,,inactive,,,,,50 µM (active),50 µM (active),,inactive,,,inactive,,
Clc1ccccc1-c1nnc(-c2ccccc2Cl)nn1,inactive,inactive,,,inactive,inactive,inactive,inactive,,inactive,inactive,,,,inactive,,,inactive,,
Cc1cc(C)nc(NC(=O)NS(=O)(=O)c2ccccc2C(=O)OC2COC2)n1,inactive,inactive,,,inactive,inactive,inactive,,,inactive,inactive,,91 µM (active),,inactive,,,inactive,,
[2H]C1([2H])[n+]2ccccc2-c2cccc[n+]2C1([2H])[2H],inactive,inactive,13.5 µM (active),79.9 µM (active),inactive,,inactive,inactive,,,,38.9 µM (active),,,inactive,,,inactive,,
CC(C)OC(=O)Nc1cccc(Cl)c1,inactive,,34.1 µM (active),,inactive,inactive,inactive,inactive,15.3 µM (active),,inactive,,,,inactive,,,,,22.5 µM (active)
O=C(O)CCCOc1ccc(Cl)cc1Cl,inactive,inactive,,,inactive,inactive,inactive,inactive,,inactive,inactive,,,,inactive,,,inactive,,
O=C(NC(=O)c1c(F)cccc1F)Nc1ccc(OC(F)(F)C(F)OC(F)(F)F)c(Cl)c1 (stereo unspecified),inactive,inactive,,,inactive,inactive,inactive,,,inactive,inactive,,14.2 µM (active),,,,,inactive,,
O=C(O)C(F)(F)C(F)(F)C(F)(F)C(F)(F)C(F)(F)C(F)(F)C(F)(F)F,inactive,inactive,,11.5 µM (active),inactive,inactive,inactive,inactive,,inactive,inactive,150 µM (active),,,,,,inactive,,
